Assay [1] is described as follows: Nuclear factor erythroid 2-related factor 2/antioxidant responsive element (Nrf2/ARE) small molecule agonists: qHTS cell viability counter screen in human keratinocytes (AID 1919968; active = well fitted curve in the direction sought with a large enough effect in the repeat runs; an effect the other way counts as inactive or inconclusive; note: nearly all actives have a fitted effect of over 55% in size; note: potency is the fitted concentration of half-maximal effect). The gist of the method: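 Cytotoxicity was multiplexed with the Nrf2/ARE luciferase assay in the same wells. Stably transfected HaCaT keratinocytes were treated with test compounds for 23 h at 37 C. Cell viability was then measured by CellTiter-Fluor fluorescence.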
A general note: Quantitative high-throughput screening tests each substance at several concentrations.

Assay [2] in a line: Nuclear factor erythroid 2-related factor 2/antioxidant responsive element (Nrf2/ARE) small molecule agonists: luciferase reporter gene qHTS assay in human keratinocytes (AID 1919969). Note: nearly all actives have a fitted effect of over 35% in size. Note: potency is the fitted concentration of half-maximal effect.
Assay [3] has as its target Gonadotropin-releasing hormone receptor (Homo sapiens) (UniProt P30968). The assay is described as follows: Human gonadotropin-releasing hormone receptor (GnRHR) small molecule agonists, calcium flux assay in GnRHR-HEK293 cells (AID 1920063). Note: nearly all actives have a fitted effect of over 35% in size. Note: potency is the fitted concentration of half-maximal effect. The method, boiled down: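 Agonist activity was measured as intracellular calcium flux in HEK293 cells engineered to stably express human GnRHR. After dye loading for 1 hour at 37 C, compounds in DMSO were added and fluorescence was followed for 3 minutes.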

The target of assay [4] is KiSS-1 receptor (Homo sapiens) (UniProt Q969F8). The assay is described as follows: Human kisspeptin (KISS1R) small molecule agonists, calcium flux assay in KISS1R-HEK293 cells (AID 1920064; active = well fitted curve in the direction sought with a large enough effect in the repeat runs; an effect the other way counts as inactive or inconclusive). The gist of the method: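 Agonist activity is monitored as intracellular calcium rise in engineered HEK293 cells carrying human KISS1R. Cells are dye-loaded for 1 h at 37 C before compound addition, and fluorescence is recorded for 3 min.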
Chain of KiSS-1 receptor (Homo sapiens) (Q969F8 whole entry, looked up): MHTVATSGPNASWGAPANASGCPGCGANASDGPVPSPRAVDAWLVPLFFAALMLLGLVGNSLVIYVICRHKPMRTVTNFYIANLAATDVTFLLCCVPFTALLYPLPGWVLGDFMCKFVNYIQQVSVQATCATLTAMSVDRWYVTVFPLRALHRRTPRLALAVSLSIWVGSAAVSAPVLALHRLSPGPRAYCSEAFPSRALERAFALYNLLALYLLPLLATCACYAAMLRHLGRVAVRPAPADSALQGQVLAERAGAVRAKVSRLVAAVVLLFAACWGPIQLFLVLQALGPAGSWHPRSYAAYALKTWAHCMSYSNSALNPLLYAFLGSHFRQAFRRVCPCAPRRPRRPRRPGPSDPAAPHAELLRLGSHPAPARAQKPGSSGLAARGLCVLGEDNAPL
(Calcium flux is commonly read through the fluorescence of an indicator in the cells.)

Assay [5] is described as follows: G protein-coupled receptor (GPCR) small molecule agonists, calcium flux assay: HEK293 wild type cell line counter screen (AID 1920065). The gist of the method:
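Seed cells, incubate 18 h (37 C, 5% CO2); add calcium dye, 1 h at 37 C; pin-transfer compounds, ATP control or DMSO; read fluorescence 480/540 nm each second for 3 min.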

Assay [6] is described as follows: p53 small molecule agonists, cell-based qHTS assay with human liver microsomes (AID 1963577).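 Note: p53 response element beta-lactamase reporter cells with liver microsomes plus NADPH.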 The gist of the method: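 Metabolically competent format: test substances, human liver microsomes and NADPH (both 0.5 mg/mL final) incubated with p53RE-bla cells 16 h at 37 C. Beta-lactamase reporter signal then quantified by fluorescence.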
A short description of assay [7]: p53 small molecule agonists, cell-based qHTS assay with rat liver microsomes (AID 1963578). The method, boiled down:
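Each plate received p53RE-bla cells, then compound, then rat liver microsomes and NADPH (both 0.5 mg/mL final). Plates were held 16 h at 37 C, and beta-lactamase activity was detected with LiveBLAzer over 2 h.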

Assay [8] is described as follows: p53 small molecule agonists, cell-based qHTS assay with human liver microsomes: qHTS cell viability counter screen (AID 1963579). Note: nearly all actives have a fitted effect of over 45% in size. Note: potency is the fitted concentration of half-maximal effect. The method, boiled down: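 Tox21 library compounds, delivered from DMSO stocks, were tested on p53RE-bla cells together with 0.5 mg/mL human liver microsomes and 0.5 mg/mL NADPH (final) over 16 h at 37 C; CellTiter-Glo luminescence served as the cytotoxicity measure.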

Assay [9] can be described thus: p53 small molecule agonists, cell-based qHTS assay with rat liver microsomes: qHTS cell viability counter screen (AID 1963580). Note: nearly all actives have a fitted effect of over 45% in size. Note: potency is the fitted concentration of half-maximal effect. The gist of the method: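 Cytotoxicity counter screen: intracellular ATP measured by CellTiter-Glo luminescence in the same wells as the beta-lactamase reporter read, on HCT-116 p53RE-bla cells exposed 16 h at 37 C to compounds with rat liver microsomes and NADPH, each 0.5 mg/mL final.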

Assay [10] is described as follows: p53 small molecule agonists, cell-based qHTS assay (AID 1963582; active = well fitted activation curve with a large enough effect in the signal ratio in the repeat runs, not every such curve was filed as active; the % refers to the signal ratio). The gist of the method: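 Cells carrying a p53-responsive bla reporter are treated with test compounds for 16 h at 37 C; beta-lactamase activity is then detected with LiveBLAzer B/G FRET substrate after 2 h at room temperature.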
The target of assay [11] is 5-hydroxytryptamine receptor 2A (Homo sapiens) (UniProt P28223). The experiment in a line: 5-hydroxytryptamine receptor 2A (HTR2A) small molecule antagonists, cell-based qHTS assay (AID 1963586). Note: nearly all actives have a fitted effect of over 45% in size. Note: potency is the fitted concentration of half-maximal effect. The method, boiled down: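 CHO cells stably expressing human HTR2A were plated for 18 h at 37 C, then loaded with calcium dye for 1 h. Compounds were preincubated 5 min at room temperature before DOI (4 nM solution) was added. Kinetic fluorescence was read for 3 min.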
Chain of 5-hydroxytryptamine receptor 2A (Homo sapiens) (P28223 whole entry, looked up): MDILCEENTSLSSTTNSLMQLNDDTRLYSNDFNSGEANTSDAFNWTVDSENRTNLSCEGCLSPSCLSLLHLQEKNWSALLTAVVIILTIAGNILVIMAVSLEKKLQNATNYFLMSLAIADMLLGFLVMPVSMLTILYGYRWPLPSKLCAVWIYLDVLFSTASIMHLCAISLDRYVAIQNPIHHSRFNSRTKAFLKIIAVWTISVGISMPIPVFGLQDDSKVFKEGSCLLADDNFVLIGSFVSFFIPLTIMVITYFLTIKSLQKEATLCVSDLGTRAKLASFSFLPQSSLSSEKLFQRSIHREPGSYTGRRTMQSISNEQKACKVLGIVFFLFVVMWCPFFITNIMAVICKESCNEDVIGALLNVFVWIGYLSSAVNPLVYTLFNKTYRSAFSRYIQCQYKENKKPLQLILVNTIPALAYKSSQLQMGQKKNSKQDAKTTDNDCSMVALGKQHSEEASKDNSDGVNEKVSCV

Assay [12] concerns the target Muscarinic acetylcholine receptor M1 (Homo sapiens) (UniProt P11229). The assay is described as follows: Cholinergic receptor muscarinic 1 (CHRM1) small molecule antagonists, cell-based qHTS assay (AID 1963588). Note: nearly all actives have a fitted effect of over 40% in size. Note: potency is the fitted concentration of half-maximal effect. The gist of the method: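 Compounds were tested at 15 concentrations in three independent runs. Dye-loaded CHRM1-CHO cells were exposed 5 min at room temperature before stimulation by acetylcholine added at 50nM. Intracellular calcium was read kinetically on FDSS for 3 min.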

For assay [13] the target is unchanged. The assay is described as follows: Cholinergic receptor muscarinic 1 (CHRM1) small molecule agonists, cell-based qHTS assay (AID 1963589). Note: nearly all actives have a fitted effect of over 35% in size. Note: potency is the fitted concentration of half-maximal effect. The method, boiled down:
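Cells were plated and incubated 18 h at 37 C/5% CO2, loaded with calcium dye for 1 h at 37 C, then treated with compounds in DMSO. Fluorescence was recorded kinetically at 1 sec intervals.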

The nature of assay [14]: cAMP Responsive Elements (CRE) small molecule agonists, cell-based qHTS assay (AID 1963590). The gist of the method: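 Cells carrying a CRE-driven beta-lactamase reporter (HEK 293T) are seeded, incubated overnight (18 h), and treated with test compounds for 3 h at 37 C; reporter activity is then detected with a FRET substrate after 2 h at room temperature.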
Assay [15] is described as follows: cAMP Responsive Elements (CRE) small molecule antagonists, cell-based qHTS assay (AID 1963591; active = well fitted inhibition curve with a large enough effect in the signal ratio in the repeat runs, not every such curve was filed as active; the % refers to the signal ratio). The gist of the method:
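Cells (CRE-bla HEK 293T, DMEM with 10% dialyzed FBS and 25 mM HEPES) are seeded and incubated 18 h. Compounds are added with NKH477 agonist at 0.25 uM final for 3 h, then FRET substrate for 2 h.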

Assay [16] has as its target Beta-2 adrenergic receptor (Homo sapiens) (UniProt P07550). The experiment in a line: Adrenergic beta2 receptor (ADRB2) small molecule antagonists, cell-based qHTS assay (AID 1963592). Note: series mostly up to about 92 µM; nearly all actives have a fitted effect of over 50% in size. The method, boiled down:
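Assay format: CHO-ADRB2 cells, 18-20hr seeding at 37C/5% CO2, then compound plus 1nM isoproterenol agonist mix for 0.5hr RT. Homogeneous time-resolved fluorescence cAMP detection after 1hr, expressed as 665/615 nm ratio.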

The target of assay [17] is D(2) dopamine receptor (Homo sapiens) (UniProt P14416). The experiment in a line: Dopamine D2 receptor (DRD2) small molecule agonists, cell-based qHTS assay (AID 1963594). Note: nearly all actives have a fitted effect of over 35% in size. The gist of the method:
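HEK293 cells stably expressing human DRD2, pre-treated with PDE inhibitor Ro20-1724 (0.1 mM final) and compound 10 min at room temperature, then stimulated with NKH477 (200nM […]) for 30 min. cAMP read by HTRF (665/620 nm).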

For assay [18] the target is unchanged. The assay is described as follows: Dopamine D2 receptor (DRD2) small molecule antagonists, cell-based qHTS assay (AID 1963595; active = well fitted inhibition curve with a large enough effect in the signal ratio in the repeat runs, with a control signal flat; the % refers to the signal ratio; note: potency is the fitted concentration of half-maximal effect). The gist of the method:
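HEK293 cells stably expressing DRD2 were preincubated with 0.1 mM Ro20-1724, then with compound for 10 min at room temperature. Cells were stimulated with 200 nM NKH477 plus 12 nM quinpirole for 30 min, and cAMP was read by HTRF.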

A short description of assay [19]: p53 small molecule agonists, cell-based qHTS assay: qHTS cell viability counter screen (AID 1963581). Note: nearly all actives have a fitted effect of over 45% in size. Note: potency is the fitted concentration of half-maximal effect. The method, boiled down:
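Viability was counter-screened in parallel with the p53 agonist reporter by measuring intracellular ATP luminescence in the same HCT-116 p53RE-bla wells after 16 h compound treatment at 37 C.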

Assay [20] concerns the target 5-hydroxytryptamine receptor 2A (Homo sapiens) (UniProt P28223). The assay is described as follows: 5-hydroxytryptamine receptor 2A (HTR2A) small molecule agonists, cell-based qHTS assay (AID 1963587). Note: nearly all actives have a fitted effect of over 30% in size. Note: potency is the fitted concentration of half-maximal effect. The method, boiled down: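 CHO cells stably expressing human HTR2A, plated 18 h, loaded with calcium dye 1 h at 37 C. Agonist mode: compounds added and intracellular calcium fluorescence recorded kinetically for 2 min at 1 sec intervals.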

“And” between values parts separate entries of the source, which are not always exact repeats. Equal entries are not always repeated. Records with an inconclusive call do not appear. A structure can be active in one record and inactive in another. The source made the active and inactive calls. Unless noted, calls come from the whole dose curve.

Chain of D(2) dopamine receptor (Homo sapiens) (P14416 whole entry, looked up): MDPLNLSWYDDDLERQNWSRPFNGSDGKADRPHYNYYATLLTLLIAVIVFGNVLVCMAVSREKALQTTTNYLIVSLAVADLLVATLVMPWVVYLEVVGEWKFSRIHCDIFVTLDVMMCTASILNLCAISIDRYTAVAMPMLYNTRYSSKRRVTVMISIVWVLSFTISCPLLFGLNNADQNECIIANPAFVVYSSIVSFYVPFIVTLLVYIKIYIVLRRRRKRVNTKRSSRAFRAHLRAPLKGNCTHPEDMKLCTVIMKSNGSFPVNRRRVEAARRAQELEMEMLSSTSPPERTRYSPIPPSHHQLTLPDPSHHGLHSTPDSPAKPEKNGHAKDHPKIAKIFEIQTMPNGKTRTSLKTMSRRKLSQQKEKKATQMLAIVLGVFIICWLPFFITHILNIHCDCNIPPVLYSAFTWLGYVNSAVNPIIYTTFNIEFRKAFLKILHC
Chain of Gonadotropin-releasing hormone receptor (Homo sapiens) (P30968 whole entry, looked up): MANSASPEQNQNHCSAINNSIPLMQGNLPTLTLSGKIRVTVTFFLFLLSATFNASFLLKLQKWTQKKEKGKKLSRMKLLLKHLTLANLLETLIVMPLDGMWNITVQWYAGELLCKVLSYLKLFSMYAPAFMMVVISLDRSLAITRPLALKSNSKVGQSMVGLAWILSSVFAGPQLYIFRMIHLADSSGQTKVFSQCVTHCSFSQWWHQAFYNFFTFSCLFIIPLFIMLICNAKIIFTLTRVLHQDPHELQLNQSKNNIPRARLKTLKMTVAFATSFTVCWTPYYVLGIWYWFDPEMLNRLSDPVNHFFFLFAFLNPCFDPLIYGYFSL
Chain of Muscarinic acetylcholine receptor M1 (Homo sapiens) (P11229 whole entry, looked up): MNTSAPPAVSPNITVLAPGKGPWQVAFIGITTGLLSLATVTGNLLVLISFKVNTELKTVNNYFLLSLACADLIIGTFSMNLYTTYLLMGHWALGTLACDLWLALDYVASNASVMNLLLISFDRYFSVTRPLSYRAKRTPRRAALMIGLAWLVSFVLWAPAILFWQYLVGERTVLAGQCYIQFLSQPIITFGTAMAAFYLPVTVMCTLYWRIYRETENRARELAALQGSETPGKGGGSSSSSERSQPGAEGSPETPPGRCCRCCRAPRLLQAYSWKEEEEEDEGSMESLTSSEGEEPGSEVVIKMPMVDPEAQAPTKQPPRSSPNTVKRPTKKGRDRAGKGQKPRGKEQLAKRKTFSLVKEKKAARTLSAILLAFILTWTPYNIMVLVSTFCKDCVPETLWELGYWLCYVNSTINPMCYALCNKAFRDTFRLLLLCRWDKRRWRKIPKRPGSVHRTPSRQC
Chain of Beta-2 adrenergic receptor (Homo sapiens) (P07550 whole entry, looked up): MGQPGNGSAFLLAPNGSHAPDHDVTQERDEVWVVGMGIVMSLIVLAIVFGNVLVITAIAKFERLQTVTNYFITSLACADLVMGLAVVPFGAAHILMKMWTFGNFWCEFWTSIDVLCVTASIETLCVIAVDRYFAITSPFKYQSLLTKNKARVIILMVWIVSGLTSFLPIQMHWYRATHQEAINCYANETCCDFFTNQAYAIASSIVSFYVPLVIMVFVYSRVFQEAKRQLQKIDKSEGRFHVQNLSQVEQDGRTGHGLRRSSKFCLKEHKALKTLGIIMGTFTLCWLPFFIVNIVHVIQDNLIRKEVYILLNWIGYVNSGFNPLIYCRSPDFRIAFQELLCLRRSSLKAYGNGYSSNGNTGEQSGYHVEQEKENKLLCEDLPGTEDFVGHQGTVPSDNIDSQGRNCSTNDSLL

As for `CC(C)(OOC(C)(C)c1ccccc1)c1ccccc1`, the Potency entry in [1], in assay [3], in assay [4], in assay [5], in [6] and in assay [7] was “inactive” each time. Further, the Potency result in [8], in assay [9], in [10], in [11], in assay [12] and in assay [13] was “inactive” throughout. Also, the Potency entry in [14], in [15], in [16], in assay [17] and in assay [18] was “inactive” in each case. Moreover, the Potency in assay [2] is 21.7 µM (active).
`O=C(Cl)OCCOCCOC(=O)Cl`: the Potency result in assay [1], in assay [2], in assay [3], in assay [4], in assay [5] and in [6] was “inactive” throughout. For the same compound, the Potency result in [7], in assay [8], in assay [9], in assay [19], in assay [20] and in assay [12] was “inactive” in each case. For the same compound, the Potency entry in assay [13], in [14], in [15], in assay [16] and in [18] was “inactive” throughout.
For the compound `CC(C)=CCN1CC[C@@]2(C)c3cc(O)ccc3C[C@@H]1[C@@H]2C`, the Potency result in assay [1], in [2], in [3], in assay [4], in [5] and in [6] was “inactive” in each case. Moreover, the Potency result in assay [7], in assay [8], in assay [9], in assay [10], in [11] and in assay [20] was “inactive” throughout. Further, the Potency result in assay [13], in assay [14], in assay [15], in assay [16], in assay [17] and in assay [18] was “inactive” each time. For the same compound, the Potency in [12] was 9.28 µM (active).
As for `CCCC(C)(COC(N)=O)COC(=O)NC(C)C` (centres undefined), the Potency result in assay [1], in [2], in assay [3], in assay [4], in assay [5] and in assay [6] was “inactive” throughout. Besides, the Potency entry in assay [7], in assay [8], in assay [9], in [10], in assay [11] and in [20] was “inactive” throughout. Moreover, the Potency entry in assay [12], in assay [13], in assay [14], in assay [15], in [16] and in assay [18] was “inactive” throughout.
Regarding `CCCCCCCCCc1ccc(O)cc1`, the Potency in [1] is 27.6 µM (active); in assay [9], “inactive and 40.8 µM (active)”. For the same compound, the Potency entry in assay [2], in assay [3], in assay [4], in assay [5], in assay [6] and in assay [7] was “inactive” throughout. Moreover, the Potency entry in [8], in [19], in [14], in assay [15], in [16] and in assay [17] was “inactive” throughout. Moreover, the Potency entry in assay [18] was “inactive”.
With `CC(=O)[O][Hg][c]1ccccc1`, the Potency in assay [1] was 1.08 µM (active) and 2.17 µM (active) and 3.35 µM (active); in [2], 864 nM (active) and 2.66 µM (active); in assay [3], 34.4 µM (active) and 24.5 µM (active); in assay [8] it was 4.04 µM (active) and 5.13 µM (active); in [9], 3.6 µM (active) and 5.76 µM (active) and 11.2 µM (active); in [19], 1.61 µM (active) and 4.08 µM (active) and 5 µM (active). Moreover, the Potency was 21.7 µM (active) and 54.9 µM (active) and inactive in assay [20]; 43.6 µM (active) in assay [13]; 6.06 µM (active) and 2.73 µM (active) and 5.96 µM (active) in assay [18]. Besides, the Potency entry in [4], in [5], in assay [6], in [7], in assay [11] and in [12] was “inactive” in each case.
With `O=C1C(Cl)=C(Cl)C(=O)c2ccccc21`, the Potency is 24.4 µM (active) and 48.6 µM (active) in assay [1]; 5.46 µM (active) and 8.63 µM (active) in assay [2]; 34.8 µM (active) in [3]; 14.5 µM (active) in assay [8]; 26.6 µM (active) in assay [11]; 6.94 µM (active) in [20]. Besides, the Potency in [18] is 21.7 µM (active). Also, the Potency entry in [4], in assay [5], in assay [6], in [7], in assay [9] and in [19] was “inactive” each time. In addition, the Potency entry in [12], in assay [13] and in [17] was “inactive” throughout.
For `C#CCOS(=O)OC1CCCCC1Oc1ccc(C(C)(C)C)cc1` (centres undefined), the Potency in [1] was 68.7 µM (active) and inactive; in assay [2] it was 19.4 µM (active) and 19.3 µM (active); in assay [18], “inactive and 54.5 µM (active)”. Besides, the Potency result in [3], in assay [4], in [5], in [6], in assay [7] and in [8] was “inactive” throughout. Moreover, the Potency result in assay [9], in assay [19], in assay [11], in assay [20], in assay [12] and in assay [13] was “inactive” throughout. In addition, the Potency result in assay [17] is “inactive”.

Source of the values: PubChem BioAssay (Tox21).
